From PMC5540273 (PLoS ONE, 2017)

Experiments:
Settings in all cases: concentration: 1 μM, replicates: in singlicate; n = 1
PLK2 = tested on: PLK2
PLK3 = tested on: PLK3
PLK4 = tested on: PLK4
PRKCD = tested on: PRKCD
PRKCE = tested on: PRKCE
PRKCH = tested on: PRKCH
PRKCI = tested on: PRKCI
PRKCQ = tested on: PRKCQ
PRKD1 = tested on: PRKD1
PRKD2 = tested on: PRKD2
PRKD3 = tested on: PRKD3
PRKG1 = tested on: PRKG1
PRKG2 = tested on: PRKG2
PRKR = tested on: T1, PRKR
T1 construct: gene EIF2AK2

PRKX = tested on: PRKX
PRP4 = tested on: PRP4
PYK2 = tested on: T2, PYK2
T2 construct: gene PTK2B

QSK = tested on: QSK
RAF1 = tested on: RAF1
RET = tested on: RET
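Note: KINOMEscan kinase panel screen.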

Structure (SMILES) | %Inh (PLK2) [%] | %Inh (PLK3) [%] | %Inh (PLK4) [%] | %Inh (PRKCD) [%] | %Inh (PRKCE) [%] | %Inh (PRKCH) [%] | %Inh (PRKCI) [%] | %Inh (PRKCQ) [%] | %Inh (PRKD1) [%] | %Inh (PRKD2) [%] | %Inh (PRKD3) [%] | %Inh (PRKG1) [%] | %Inh (PRKG2) [%] | %Inh (PRKR) [%] | %Inh (PRKX) [%] | %Inh (PRP4) [%] | %Inh (PYK2) [%] | %Inh (QSK) [%] | %Inh (RAF1) [%] | %Inh (RET) [%]
NCCC(NC(=O)c1cc(Br)c(-c2ccnc3[nH]ccc23)s1)c1ccccc1.O=C(O)C(F)(F)F.O=C(O)C(F)(F)F (stereo not drawn) [GSK1307810] | 28 | 35 | 19 | 99.6 | 98.1 | 98.3 | 0 | 90 | 0 | 31 | 35 | 97.5 | 98.2 | 17 | 96.9 | 76 | 0 | 0 | 9 | 36
Cn1cc(-c2cnc(N)c3c(-c4ccc5c(c4)CCN5C(=O)Cc4ccccc4)csc23)cn1 [GSK2593074] | 41 | 16 | 19 | 9 | 0 | 0 | 0 | 0 | 6 | 0 | 0 | 0 | 0 | 8 | 0 | 0 | 6 | 1 | 0 | 34
COc1cccc(NC(=O)NCCNc2ccnc(Nc3ccc(F)cc3)n2)c1 [GSK1379879] | 0 | 0 | 4 | 0 | 18 | 5 | 20 | 12 | 0 | 0 | 0 | 4 | 0 | 0 | 14 | 49 | 21 | 0 | 15 | 0
CCn1cnc2c(NCc3ccccc3)ncnc21 [SKF-96418] | 25 | 34 | 1 | 3 | 29 | 0 | 0 | 0 | 0 | 0 | 0 | 0 | 0 | 8 | 0 | 41 | 0 | 10 | 17 | 0
O=C1NC(=O)C(c2ccccc2Cl)=C1Nc1cccc(Cl)c1 [SB-342409] | 0 | 0 | 0 | 0 | 42 | 0 | 9 | 100 | 0 | 0 | 22 | 0 | 0 | 0 | 15 | 0 | 5 | 5 | 37 | 1
Cc1ccc(-c2ccc3occ(-c4ccc(S(C)=O)cc4)c3c2)nn1 (stereo not drawn) | 0 | 0 | 2 | 1 | 0 | 0 | 0 | 13 | 30 | 9 | 0 | 14 | 0 | 0 | 0 | 13 | 0 | 0 | 6 | 0
COc1cc(Nc2ccnc3cc(-c4ccncc4)ccc23)cc(OC)c1OC.Cl [GW494610] | 0 | 0 | 0 | 13 | 25 | 16 | 0 | 0 | 19 | 24 | 6 | 8 | 69 | 0 | 0 | 27 | 16 | 84 | 23 | 24
Cc1ccc(O)cc1Nc1ccnc2ccc(C(C)(C)C)cc12 [GW856805] | 29 | 15 | 27 | 17 | 31 | 3 | 39 | 0 | 0 | 13 | 30 | 20 | 29 | 0 | 17 | 0 | 9 | 22 | 14 | 96
CCNc1nccc(-c2c(-c3ccc(F)cc3)ncn2C2CCN(C)CC2)n1 | 0 | 0 | 0 | 6 | 31 | 0 | 0 | 0 | 40 | 0 | 36 | 0 | 0 | 0 | 0 | 0 | 0 | 0 | 0 | 0
